# Measured values as given in the supplement of paper PMC8975748.
# Counter-ions that a name gives are not always drawn. ± gives the standard deviation of the averaged measurements.
# Columns and labels:
# [1] = test system: Saccharomyces cerevisiae BY4741 SeMeCo community; experiment: mean cell size (pixel area) (pixels); higher = larger cells; conditions: 10 µM; 24 h; SM minimal medium
# In short: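 In this assay, mean cell pixel area per well was obtained from automated confocal images of paraformaldehyde-fixed yeast analysed in Harmony. The cells were a Saccharomyces cerevisiae BY4741 community with four plasmids, each complementing one auxotrophy and carrying a fluorescent marker, grown for 24 h in SM medium with drug at a final 10 µM in 384-well plates. Values are averaged across 3 replicates. Same SeMeCo high-content imaging drug screen: Selleck FDA-approved drugs at 10 µM, 24 h in SM medium, 384-well plates, 3 replicates.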
# [2] = test system: Saccharomyces cerevisiae BY4741 SeMeCo community; experiment: z-score of prototroph abundance vs DMSO median; higher = larger share of this subpopulation than in DMSO controls; conditions: 10 µM; 24 h; SM minimal medium; subpopulation (auxotrophy): Prototroph
# In short: (§1)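 Cells of a Saccharomyces cerevisiae BY4741 community, carrying four plasmids that each restored one auxotrophy and encoded a distinct fluorescent protein, were pre-grown overnight to OD600 1.0 and diluted to 0.3. A 70 µl volume was added to 384-well plates acoustically predosed with library drugs (10 µM final) and grown 24 h in minimal SM medium. After paraformaldehyde fixation, automated confocal microscopy was used, with single-auxotroph fluorescent strains for thresholds and autofluorescence correction. The abundance of each subpopulation was scored as a z-score against the vehicle-well median.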
# [3] = test system: Saccharomyces cerevisiae BY4741 SeMeCo community; experiment: z-score of subpopulation abundance vs DMSO median, subpopulation auxotrophic for M; higher = larger share of this subpopulation than in DMSO controls; conditions: 10 µM; 24 h; SM minimal medium; subpopulation (auxotrophy): M
# In short: as §1
# [4] = test system: Saccharomyces cerevisiae BY4741 SeMeCo community; experiment: z-score of subpopulation abundance vs DMSO median, subpopulation auxotrophic for L; higher = larger share of this subpopulation than in DMSO controls; conditions: 10 µM; 24 h; SM minimal medium; subpopulation (auxotrophy): L
# In short: as §1
# [5] = test system: Saccharomyces cerevisiae BY4741 SeMeCo community; experiment: z-score of subpopulation abundance vs DMSO median, subpopulation auxotrophic for U; higher = larger share of this subpopulation than in DMSO controls; conditions: 10 µM; 24 h; SM minimal medium; subpopulation (auxotrophy): U
# In short: as §1
# [6] = test system: Saccharomyces cerevisiae BY4741 SeMeCo community; experiment: z-score of subpopulation abundance vs DMSO median, subpopulation auxotrophic for H; higher = larger share of this subpopulation than in DMSO controls; conditions: 10 µM; 24 h; SM minimal medium; subpopulation (auxotrophy): H
# In short: as §1
# [7] = test system: Saccharomyces cerevisiae BY4741 SeMeCo community; experiment: z-score of subpopulation abundance vs DMSO median, subpopulation auxotrophic for LU; higher = larger share of this subpopulation than in DMSO controls; conditions: 10 µM; 24 h; SM minimal medium; subpopulation (auxotrophy): LU
# In short: as §1
# [8] = test system: Saccharomyces cerevisiae BY4741 SeMeCo community; experiment: z-score of subpopulation abundance vs DMSO median, subpopulation auxotrophic for LM; higher = larger share of this subpopulation than in DMSO controls; conditions: 10 µM; 24 h; SM minimal medium; subpopulation (auxotrophy): LM
# In short: as §1
# [9] = test system: Saccharomyces cerevisiae BY4741 SeMeCo community; experiment: z-score of subpopulation abundance vs DMSO median, subpopulation auxotrophic for HM; higher = larger share of this subpopulation than in DMSO controls; conditions: 10 µM; 24 h; SM minimal medium; subpopulation (auxotrophy): HM
# In short: as §1
# [10] = test system: Saccharomyces cerevisiae BY4741 SeMeCo community; experiment: z-score of subpopulation abundance vs DMSO median, subpopulation auxotrophic for HU; higher = larger share of this subpopulation than in DMSO controls; conditions: 10 µM; 24 h; SM minimal medium; subpopulation (auxotrophy): HU
# In short: as §1
# [11] = test system: Saccharomyces cerevisiae BY4741 SeMeCo community; experiment: z-score of subpopulation abundance vs DMSO median, subpopulation auxotrophic for UM; higher = larger share of this subpopulation than in DMSO controls; conditions: 10 µM; 24 h; SM minimal medium; subpopulation (auxotrophy): UM
# In short: as §1
# [12] = test system: Saccharomyces cerevisiae BY4741 SeMeCo community; experiment: z-score of subpopulation abundance vs DMSO median, subpopulation auxotrophic for HL; higher = larger share of this subpopulation than in DMSO controls; conditions: 10 µM; 24 h; SM minimal medium; subpopulation (auxotrophy): HL
# In short: as §1
# [13] = test system: Saccharomyces cerevisiae BY4741 SeMeCo community; experiment: z-score of subpopulation abundance vs DMSO median, subpopulation auxotrophic for HLU; higher = larger share of this subpopulation than in DMSO controls; conditions: 10 µM; 24 h; SM minimal medium; subpopulation (auxotrophy): HLU
# In short: as §1
# [14] = test system: Saccharomyces cerevisiae BY4741 SeMeCo community; experiment: z-score of subpopulation abundance vs DMSO median, subpopulation auxotrophic for HLM; higher = larger share of this subpopulation than in DMSO controls; conditions: 10 µM; 24 h; SM minimal medium; subpopulation (auxotrophy): HLM
# In short: as §1
# [15] = test system: Saccharomyces cerevisiae BY4741 SeMeCo community; experiment: z-score of subpopulation abundance vs DMSO median, subpopulation auxotrophic for HUM; higher = larger share of this subpopulation than in DMSO controls; conditions: 10 µM; 24 h; SM minimal medium; subpopulation (auxotrophy): HUM
# In short: as §1
# [16] = test system: Saccharomyces cerevisiae BY4741 SeMeCo community; experiment: z-score of subpopulation abundance vs DMSO median, subpopulation auxotrophic for HLUM; higher = larger share of this subpopulation than in DMSO controls; conditions: 10 µM; 24 h; SM minimal medium; subpopulation (auxotrophy): HLUM
# In short: as §1
# [17] = test system: Saccharomyces cerevisiae BY4741 SeMeCo community; experiment: z-score of subpopulation abundance vs DMSO median, subpopulation auxotrophic for LUM; higher = larger share of this subpopulation than in DMSO controls; conditions: 10 µM; 24 h; SM minimal medium; subpopulation (auxotrophy): LUM
# In short: as §1
SMILES,mean cell size [1],z-score of prototroph abundance [2],z-score of subpopulation abundance [3],z-score of subpopulation abundance [4],z-score of subpopulation abundance [5],z-score of subpopulation abundance [6],z-score of subpopulation abundance [7],z-score of subpopulation abundance [8],z-score of subpopulation abundance [9],z-score of subpopulation abundance [10],z-score of subpopulation abundance [11],z-score of subpopulation abundance [12],z-score of subpopulation abundance [13],z-score of subpopulation abundance [14],z-score of subpopulation abundance [15],z-score of subpopulation abundance [16],z-score of subpopulation abundance [17]
CC(=O)Oc1ccc(C(=C2CCCCC2)c2ccc(OC(C)=O)cc2)cc1 [Cyclofenil],12.3 ± 0.17,0.79,-1.19,-0.27,0.16,-0.22,-0.48,-1.03,-0.93,-0.3,-0.03,0.25,-0.23,0.41,-0.46,-0.2,–
C[C@@H]1[C@H](O)[C@@H](C)/C=C/C=C/C=C/C=C/C=C/C=C/C=C/[C@H](O[C@@H]2O[C@H](C)[C@@H](O)[C@H](N)[C@@H]2O)C[C@@H]2O[C@](O)(C[C@@H](O)C[C@@H](O)[C@H](O)CC[C@@H](O)C[C@@H](O)CC(=O)O[C@H]1C)C[C@H](O)[C@H]2C(=O)O [Amphotericin B],9.69 ± 0.22,-19.9,-8.72,-2.03,–,–,24.4,-0.85,0.42,10.5,29.4,8.48,31.3,12.6,75.7,163,29.1
C=CC[N+]1([C@H]2C[C@H]3[C@@H]4CC[C@H]5C[C@H](O)[C@@H](N6CCOCC6)C[C@]5(C)[C@H]4CC[C@]3(C)[C@H]2OC(C)=O)CCCC1 [Rocuronium Bromide],12.44 ± 0.065,–,-1.19,0.67,-0.5,-0.21,-0.06,-0.17,-0.59,-0.39,-0.71,–,0,-0.65,-1.09,-0.49,-0.48
COC(=O)Nc1nc2cc(C(=O)c3ccccc3)ccc2[nH]1 [Mebendazole],12.07 ± 0.077,-1.69,-0.56,0.37,–,1.06,0.33,1.32,1.02,1.39,1.89,0.26,-0.05,1.83,1.64,1.44,0.4
Cc1cc(NS(=O)(=O)c2ccc(N)cc2)no1 [Sulfamethoxazole sodium],12.3 ± 0.35,-0.28,0.79,-0.95,–,–,0.09,-1.48,-0.51,0.96,1.33,-1.13,-1.18,-0.73,1.03,-0.74,-0.34
O=C1[C@H]2CCCC[C@H]2C(=O)N1CCCCN1CCN(c2nsc3ccccc23)CC1 [Perospirone hydrochloride],12.5 ± 0.18,0.14,-0.63,0.16,0.1,-0.14,0.24,-0.76,-0.27,0.13,-0.02,-0.17,0.2,0.02,-0.23,-0.08,–
CC(C)NC(=N)NC(=N)Nc1ccc(Cl)cc1 [Proguanil],12.3 ± 0.13,0,0.65,-1.12,1.07,-0.88,-0.48,0.02,0.11,-0.55,0.61,-0.81,-0.46,-0.27,-0.17,-0.44,–
CCOC(=O)c1ccc(N)cc1 [Benzocaine hydrochloride],12.43 ± 0.056,-0.32,-1.03,-0.9,–,-0.31,0.5,-0.93,-0.65,0.87,0.51,0,-0.85,-0.46,0.44,0.01,0.12
CCN1CCN(C(=O)N[C@@H](C(=O)N[C@@H]2C(=O)N3[C@@H]2SC(C)(C)[C@@H]3C(=O)O)c2ccccc2)C(=O)C1=O [Piperacillin Sodium],12.6 ± 0.14,-0.12,0.21,1.08,–,-0.01,-0.03,0.88,1.21,-0.25,-0.96,–,0.68,0.59,0.48,-0.13,0.86
CCCCCCCCCCCC(=O)O [Lauric Acid],12.2 ± 0.16,0.84,-1.03,-0.6,–,-1.48,-0.2,-0.8,-0.82,-0.42,0.3,-1.05,-0.82,-1.21,-0.04,-0.48,-0.68
Nc1nc(O)c2ncn(CCC(CO)CO)c2n1 [Penciclovir],12.4 ± 0.4,-0.05,-0.61,-0.31,0.53,0.22,0.58,-0.19,0.31,0.29,0.66,-0.26,-0.33,-0.62,0.59,-0.97,–
C[C@]12CC[C@@H]3c4ccc(O)cc4C[C@@H](CCCCCCCCC[S+]([O-])CCCC(F)(F)C(F)(F)F)[C@H]3[C@@H]1CC[C@@H]2O (stereo not given in full) [Fulvestrant],12.4 ± 0.074,-1.17,0.89,1.23,-0.43,0.56,0.81,1.39,0.9,0.88,–,–,1.48,0.89,1.23,1.35,–
CN(CCOc1ccc(NS(C)(=O)=O)cc1)CCc1ccc(NS(C)(=O)=O)cc1 [Dofetilide],12.4 ± 0.18,0.39,-0.18,-0.53,0.48,–,0.5,0.47,-0.88,0.18,0.1,-0.22,-0.23,-0.86,0.21,-0.1,–
CO[C@@]1(NC(=O)C(C(=O)O)c2ccc(O)cc2)C(=O)N2C(C(=O)O)=C(CSc3nnnn3C)CO[C@@H]21 (stereo not given in full) [Latamoxef sodium],12.7 ± 0.16,–,0.17,-0.05,-0.29,–,-0.08,-0.29,-0.22,0,–,-0.07,0.4,0.83,-0.43,0.61,-0.71
